PubChem BioAssay
This is one part of the list. Activity calls are given as the source filed them. Cut-off read from the data, not from the text of the source, unless noted: active = inhibition above about 25%; inactive = the rest.

Key:
[1] = target: Nuclear receptor coactivator 3 (Homo sapiens) (UniProt Q9Y6Q9); experiment: NCOA3 GAL4-fusion reporter inhibition – cell-based, luminescence, quadruplicate, confirmation (AID 588792;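 active = mean inhibition over 43.08%, the solvent-only control mean plus 3 SD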;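 note: 0% = DMSO treated cells and 100% = gossypol at 36 µM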); conditions: HEK293 GAL4-SRC3 luciferase reporter, at 3.6 µM, stronger effect = higher value
Chain of Nuclear receptor coactivator 3 (Homo sapiens) (Q9Y6Q9 whole entry, looked up, the tested form may be a part): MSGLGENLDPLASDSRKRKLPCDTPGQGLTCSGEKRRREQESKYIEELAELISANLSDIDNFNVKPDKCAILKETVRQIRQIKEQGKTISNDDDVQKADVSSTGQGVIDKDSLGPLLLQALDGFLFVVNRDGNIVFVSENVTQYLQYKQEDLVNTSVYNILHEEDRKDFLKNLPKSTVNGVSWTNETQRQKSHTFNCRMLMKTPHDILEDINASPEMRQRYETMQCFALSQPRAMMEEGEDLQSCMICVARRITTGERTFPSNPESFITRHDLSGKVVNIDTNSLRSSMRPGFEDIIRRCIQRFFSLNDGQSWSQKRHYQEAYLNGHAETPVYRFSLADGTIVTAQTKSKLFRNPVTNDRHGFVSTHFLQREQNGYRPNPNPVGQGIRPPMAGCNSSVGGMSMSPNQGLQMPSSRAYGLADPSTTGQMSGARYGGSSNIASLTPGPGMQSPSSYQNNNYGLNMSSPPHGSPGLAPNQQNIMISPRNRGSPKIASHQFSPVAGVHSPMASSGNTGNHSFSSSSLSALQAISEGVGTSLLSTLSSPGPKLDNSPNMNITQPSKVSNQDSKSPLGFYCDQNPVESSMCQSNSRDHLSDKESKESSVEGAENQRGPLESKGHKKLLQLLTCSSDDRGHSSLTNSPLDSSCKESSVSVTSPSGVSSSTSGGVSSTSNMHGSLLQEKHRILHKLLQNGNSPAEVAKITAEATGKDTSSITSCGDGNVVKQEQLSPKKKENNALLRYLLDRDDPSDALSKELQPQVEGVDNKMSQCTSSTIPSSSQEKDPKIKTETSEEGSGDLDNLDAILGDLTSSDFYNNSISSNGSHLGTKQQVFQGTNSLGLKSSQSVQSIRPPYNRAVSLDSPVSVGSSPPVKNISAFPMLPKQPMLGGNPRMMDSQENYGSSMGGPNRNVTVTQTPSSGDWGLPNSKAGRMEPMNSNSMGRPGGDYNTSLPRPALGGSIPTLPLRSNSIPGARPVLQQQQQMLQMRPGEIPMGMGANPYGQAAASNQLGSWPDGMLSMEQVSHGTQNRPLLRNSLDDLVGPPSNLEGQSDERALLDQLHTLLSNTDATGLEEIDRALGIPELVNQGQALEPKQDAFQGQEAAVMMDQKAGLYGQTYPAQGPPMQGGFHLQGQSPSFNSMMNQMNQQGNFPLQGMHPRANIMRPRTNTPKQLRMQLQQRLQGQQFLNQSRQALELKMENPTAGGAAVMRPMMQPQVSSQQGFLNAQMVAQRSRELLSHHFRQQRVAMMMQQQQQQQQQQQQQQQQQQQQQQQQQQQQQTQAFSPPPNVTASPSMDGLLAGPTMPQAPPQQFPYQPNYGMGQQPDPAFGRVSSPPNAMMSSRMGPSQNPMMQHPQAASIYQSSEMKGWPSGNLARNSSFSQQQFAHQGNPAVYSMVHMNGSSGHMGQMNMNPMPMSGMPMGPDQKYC

[2] = tested on: transactivating tegument protein VP16 (Human herpesvirus 1), Gal4-VP16 luciferase reporter; experiment: repression of VP16-driven luciferase reporter – cell-based, luminescence, high throughput, counter-screen for SRC3 inhibitor project (AID 588794; in the data active = inhibition above about 30%); conditions: mammalian cells, at 3.6 µM, stronger effect = higher value
[3] = target: Nuclear receptor coactivator 1 (Homo sapiens) (UniProt Q15788); experiment: NCOA1 GAL4-fusion reporter inhibition – cell-based, luminescence, quadruplicate, confirmation (AID 588820;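 active = mean inhibition above 46.68%, the untreated control wells mean plus 3 SD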;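 note: 0% = DMSO wells and 100% = gossypol 36 µM treated wells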); conditions: HEK293 GAL4-SRC1 luciferase reporter, at 3.6 µM, stronger effect = higher value
Chain of Nuclear receptor coactivator 1 (Homo sapiens) (Q15788 whole entry, looked up, the tested form may be a part): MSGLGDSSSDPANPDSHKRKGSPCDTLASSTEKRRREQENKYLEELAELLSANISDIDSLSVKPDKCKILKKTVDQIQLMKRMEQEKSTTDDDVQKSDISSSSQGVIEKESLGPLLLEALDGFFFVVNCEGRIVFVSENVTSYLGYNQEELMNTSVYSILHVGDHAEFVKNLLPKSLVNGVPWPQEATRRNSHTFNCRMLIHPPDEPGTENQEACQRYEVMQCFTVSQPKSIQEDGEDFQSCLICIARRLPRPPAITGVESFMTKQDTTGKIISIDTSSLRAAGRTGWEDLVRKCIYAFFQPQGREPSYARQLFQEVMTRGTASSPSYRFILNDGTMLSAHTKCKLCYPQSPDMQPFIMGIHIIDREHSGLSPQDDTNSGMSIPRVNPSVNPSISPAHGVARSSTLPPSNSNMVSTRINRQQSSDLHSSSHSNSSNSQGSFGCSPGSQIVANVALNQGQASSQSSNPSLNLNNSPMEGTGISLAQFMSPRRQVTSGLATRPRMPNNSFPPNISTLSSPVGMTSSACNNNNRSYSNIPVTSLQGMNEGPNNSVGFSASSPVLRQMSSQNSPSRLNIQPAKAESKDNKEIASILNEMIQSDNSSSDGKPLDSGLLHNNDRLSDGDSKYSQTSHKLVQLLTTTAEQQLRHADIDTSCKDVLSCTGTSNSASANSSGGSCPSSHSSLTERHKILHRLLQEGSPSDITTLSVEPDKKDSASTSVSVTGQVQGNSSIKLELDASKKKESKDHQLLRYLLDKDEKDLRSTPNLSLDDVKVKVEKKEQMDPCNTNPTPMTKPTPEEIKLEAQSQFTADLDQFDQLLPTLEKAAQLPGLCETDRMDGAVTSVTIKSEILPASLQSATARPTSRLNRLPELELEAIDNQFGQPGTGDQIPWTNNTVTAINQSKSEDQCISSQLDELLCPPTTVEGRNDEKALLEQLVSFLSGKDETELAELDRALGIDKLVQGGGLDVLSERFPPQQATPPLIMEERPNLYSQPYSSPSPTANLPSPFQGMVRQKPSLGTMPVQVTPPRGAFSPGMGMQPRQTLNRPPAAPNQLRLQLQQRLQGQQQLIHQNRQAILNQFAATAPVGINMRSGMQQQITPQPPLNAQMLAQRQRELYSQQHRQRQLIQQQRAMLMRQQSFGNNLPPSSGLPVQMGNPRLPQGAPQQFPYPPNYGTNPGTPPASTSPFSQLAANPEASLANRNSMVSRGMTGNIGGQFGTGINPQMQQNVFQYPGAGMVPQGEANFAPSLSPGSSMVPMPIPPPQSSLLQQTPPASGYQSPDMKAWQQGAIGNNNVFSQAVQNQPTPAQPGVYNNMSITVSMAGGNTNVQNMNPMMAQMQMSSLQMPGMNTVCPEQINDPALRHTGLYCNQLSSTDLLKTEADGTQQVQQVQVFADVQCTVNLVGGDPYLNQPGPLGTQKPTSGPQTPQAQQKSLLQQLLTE

[4] = repression of VP16-driven luciferase reporter – cell-based, luminescence, high throughput, counter-screen for SRC1 inhibitor project (AID 588824); conditions: cell-based VP16 transactivation luciferase luminescence; at 3.6 µM; stronger effect = higher value
[5] = tested on: transactivating tegument protein VP16 (Human herpesvirus 1); experiment: compounds suppressing VP16-driven luciferase signal – cell-based, luminescence, single concentration, counter-screen for SRC2 inhibitor project (AID 652007; in the data active = inhibition above about 36%); conditions: cell-based VP16 transactivation luciferase reporter, at 8.9 µM, stronger effect = higher value
[6] = target: Nuclear receptor coactivator 2 (Homo sapiens) (UniProt Q15596); experiment: inhibition of GAL4-SRC2 driven luciferase expression – cell-based, luminescence, HEK293, triplicate, confirmation (AID 652008;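 active = mean inhibition above 46.5%, the solvent-only control mean plus 3 SD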;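 note: 0% = DMSO-treated cells and 100% = Gossypol at 36 µM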); conditions: HEK293 GAL4-SRC2 luciferase reporter, at 8.9 µM, stronger effect = higher value
Chain of Nuclear receptor coactivator 2 (Homo sapiens) (Q15596 whole entry, looked up, the tested form may be a part): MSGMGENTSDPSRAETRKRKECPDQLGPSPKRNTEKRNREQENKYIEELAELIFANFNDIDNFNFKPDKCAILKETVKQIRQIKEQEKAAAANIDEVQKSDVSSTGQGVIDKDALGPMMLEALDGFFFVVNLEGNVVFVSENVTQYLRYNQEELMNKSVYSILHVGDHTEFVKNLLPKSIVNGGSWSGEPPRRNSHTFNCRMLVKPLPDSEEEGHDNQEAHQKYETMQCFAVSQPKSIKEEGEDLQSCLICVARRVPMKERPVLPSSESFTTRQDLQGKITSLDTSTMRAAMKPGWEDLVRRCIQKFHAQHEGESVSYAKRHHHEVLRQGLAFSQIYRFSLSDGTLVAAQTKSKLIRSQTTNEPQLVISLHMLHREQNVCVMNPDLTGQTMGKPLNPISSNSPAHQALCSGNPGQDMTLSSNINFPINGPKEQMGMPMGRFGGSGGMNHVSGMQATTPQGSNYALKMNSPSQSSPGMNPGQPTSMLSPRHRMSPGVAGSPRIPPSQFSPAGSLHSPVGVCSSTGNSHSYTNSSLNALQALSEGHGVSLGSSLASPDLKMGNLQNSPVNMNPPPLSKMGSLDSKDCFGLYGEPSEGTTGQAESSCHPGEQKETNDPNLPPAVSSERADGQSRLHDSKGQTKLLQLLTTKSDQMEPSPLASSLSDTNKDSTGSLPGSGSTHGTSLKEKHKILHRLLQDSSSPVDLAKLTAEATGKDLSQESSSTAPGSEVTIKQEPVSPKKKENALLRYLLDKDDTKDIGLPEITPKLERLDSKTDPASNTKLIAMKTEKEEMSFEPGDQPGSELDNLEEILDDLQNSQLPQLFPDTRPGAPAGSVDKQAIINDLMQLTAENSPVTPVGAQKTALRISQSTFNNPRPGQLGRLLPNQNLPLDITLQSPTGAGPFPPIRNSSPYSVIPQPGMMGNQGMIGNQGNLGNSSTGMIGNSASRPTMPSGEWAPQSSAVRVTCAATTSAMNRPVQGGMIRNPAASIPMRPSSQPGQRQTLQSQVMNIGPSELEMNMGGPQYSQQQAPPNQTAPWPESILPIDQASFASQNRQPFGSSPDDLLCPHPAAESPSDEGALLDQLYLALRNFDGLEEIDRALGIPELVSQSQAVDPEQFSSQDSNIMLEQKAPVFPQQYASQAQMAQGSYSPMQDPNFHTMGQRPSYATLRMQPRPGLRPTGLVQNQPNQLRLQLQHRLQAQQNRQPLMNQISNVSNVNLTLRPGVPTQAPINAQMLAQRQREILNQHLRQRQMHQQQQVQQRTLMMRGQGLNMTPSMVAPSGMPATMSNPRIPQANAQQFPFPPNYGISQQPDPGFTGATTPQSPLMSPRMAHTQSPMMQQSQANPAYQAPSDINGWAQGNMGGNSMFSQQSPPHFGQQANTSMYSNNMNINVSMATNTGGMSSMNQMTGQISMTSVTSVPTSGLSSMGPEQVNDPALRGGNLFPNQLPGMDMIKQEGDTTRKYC

[7] = StAR promoter reporter inhibitors, counter-screen for LRH-1 inverse agonist project, cell-based, luminescence, high throughput (AID 651611; in the data active = inhibition above about 28%); conditions: StAR promoter luciferase reporter counterscreen, at 3.6 µM, stronger effect = higher value
[8] = target: Nuclear receptor subfamily 5 group A member 2 (Homo sapiens) (UniProt O00482); experiment: NR5A2 activity suppression in reporter cells – cell-based, luminescence, confirmation (AID 651613; in the data active = inhibition above about 42%;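 note: HEK293T cells co-transfected with LRH-1 and StAR promoter luciferase reporter; 0% = vehicle wells and 100% = parental cells lacking receptor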); conditions: cell-based LRH-1 luciferase reporter, inverse agonism; at 3.6 µM; stronger effect = higher value
Chain of Nuclear receptor subfamily 5 group A member 2 (Homo sapiens) (O00482 whole entry, looked up): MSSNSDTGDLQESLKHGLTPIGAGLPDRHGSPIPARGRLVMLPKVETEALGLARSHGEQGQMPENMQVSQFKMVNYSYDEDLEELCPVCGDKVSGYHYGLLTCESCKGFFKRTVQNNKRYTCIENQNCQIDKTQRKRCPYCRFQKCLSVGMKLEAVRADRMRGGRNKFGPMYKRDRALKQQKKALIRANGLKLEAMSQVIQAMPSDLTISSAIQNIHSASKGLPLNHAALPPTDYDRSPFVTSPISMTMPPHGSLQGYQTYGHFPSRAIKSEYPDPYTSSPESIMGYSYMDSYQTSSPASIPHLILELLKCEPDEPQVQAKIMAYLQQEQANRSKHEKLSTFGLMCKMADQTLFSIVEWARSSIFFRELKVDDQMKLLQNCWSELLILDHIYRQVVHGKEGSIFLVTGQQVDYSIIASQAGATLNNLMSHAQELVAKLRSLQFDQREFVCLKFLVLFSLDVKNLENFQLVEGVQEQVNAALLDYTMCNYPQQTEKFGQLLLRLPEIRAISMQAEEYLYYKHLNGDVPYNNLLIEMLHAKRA

[9] = target: Steroidogenic factor 1 (Homo sapiens) (UniProt Q13285); experiment: inverse agonism at SF1 nuclear receptor – cell-based, luminescence, high throughput, counter-screen for LRH-1 inverse agonist project (AID 651614; in the data active = inhibition above about 44%;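 note: cells cotransfected with StAR promoter reporter and SF1 expression vector; 0% = vehicle on cells with receptor and 100% = vehicle on cells lacking receptor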); conditions: cell-based SF1 luciferase reporter, at 3.6 µM, stronger effect = higher value
[10] = compounds suppressing VP16-driven luciferase signal – cell-based, luminescence, high throughput, counter-screen for LRH-1 inverse agonist project (AID 651615; in the data active = inhibition above about 33%); conditions: Gal4-VP16 luciferase reporter cells, at 3.6 µM, stronger effect = higher value
[11] = VP16-driven transactivation reporter suppression – cell-based, luminescence, HEK293, counter-screen for COUP-TFII antagonist project (AID 687007; in the data active = inhibition above about 13%); conditions: HEK293 Gal4-VP16 luciferase reporter, at 8.5 µM, stronger effect = higher value
[12] = target: COUP transcription factor 2 (Homo sapiens) (UniProt P24468); experiment: retest of COUP-TFII reporter suppressors – cell-based, luciferase reporter, HEK293, triplicate, confirmation (AID 687008;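 active = mean inhibition over three repeats above a set limit taken from the earlier primary screen, cut at about 38% in these data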;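 note: 100% = cells given the luciferase reporter alone without the COUP-TF2 vector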); conditions: HEK293 NGFI-A luciferase reporter, luminescence; at 8.5 µM; stronger effect = higher value

Measured: inhibition

Cc1ccc(OCC(=O)c2cc(C)n(Cc3cccs3)c2C)c([N+](=O)[O-])n1
active: [6] 52.2%
inactive: [1] 21% | [2] 8.55% | [3] 24% | [4] 14.2% | [5] 10.7%

O=[N+]([O-])c1ccc2ncnc(N3CCN(Cc4ccc5c(c4)OCO5)CC3)c2c1
inactive: [5] 8.73%
active: [1] 74.2% | [2] 53.2% | [3] 64.4% | [4] 64.9% | [6] 54.2%

CNc1cccnc1C=NNC(N)=S
active: [1] 71.3% | [2] 40.5% | [3] 58.5% | [8] 57.8% | [9] 52.1%
inactive: [4] 17.9% | [7] 25.3% | [10] 30.4% | [5] -4.08% | [6] 9.84%

O=c1cc(-c2ccccc2Cl)oc2c([N+](=O)[O-])c(O)cc(O)c12
active: [1] 61.5% | [2] 44.4% | [3] 51.9% | [4] 37% | [6] 52.9%
inactive: [5] 4.67%

CC1(C)CC(N2CCN(C(c3ccccc3)c3ccccc3)CC2)=CC(=[N+]2CCCCC2)C1
active: [1] 91% | [2] 87.8% | [3] 69.5% | [4] 87.8% | [7] 80.6% | [8] 110% | [9] 94.8% | [10] 94.7% | [11] 24.1% | [12] 86.3%

CCC1=C(CC2NCCc3ccccc32)CC2c3cc(OC)c(OC)cc3CCN2C1 (stereo not drawn)
active: [1] 90.6% | [2] 84.9% | [3] 63.7% | [4] 85.7% | [7] 87.4% | [8] 98.3% | [9] 88.3% | [10] 93.9% | [5] 47.1% | [6] 52.6%

CC(=O)OC1CC2C(C)(C)C(=O)C=CC2(C)C2CCC3(C)C(c4ccoc4)OC(=O)C4OC43C12C (stereo not drawn)
inactive: [3] 25.9% | [6] 6.63%
active: [1] 49.5% | [2] 41.8% | [4] 56.1% | [5] 43.9%

CCC(=O)NC(c1ccc(C)cc1)c1ccc2cccnc2c1O (stereo not drawn)
inactive: [3] 45.3% | [5] -3.42% | [6] 24.4%
active: [1] 55.7% | [2] 38.1% | [4] 53.4%

CC(C)(C)OC(=O)N1Cc2ccccc2C[C@H]1C(=O)NCC(=O)Nc1ccc2c(c1)OCCO2
active: [6] 52%
inactive: [1] 28.9% | [2] 1.92% | [3] 5.58% | [4] -7.64% | [5] -3.02%

CCOc1cc(/C=C2\COc3ccccc3C2=O)cc(Br)c1OCC(=O)N(C)C
active: [1] 61.1% | [2] 35.8% | [4] 39.2% | [5] 44.5%
inactive: [3] 22.3% | [6] 34%

CC1(C)Cc2c(ccc3ccccc23)C(=O)N1
inactive: [4] 23.7% | [5] -22.7% | [6] 32.1%
active: [1] 55.7% | [2] 37.2% | [3] 55%

Clc1ccc(CSc2nnc(-c3ccncc3)o2)cc1
active: [1] 48.3% | [2] 30.9% | [4] 32.8%
inactive: [3] 43.3% | [5] -11.8% | [6] 28.8%

N#CC(C#N)c1ccnc2ccccc12
active: [1] 66.9% | [2] 40.6% | [3] 64.1% | [4] 38.3%
inactive: [5] 4.65% | [6] 36.4%

Cc1nc(SCC(=O)Nc2nc3ccccc3s2)c(C#N)c(C)c1C
active: [1] 92.7% | [2] 88.5% | [3] 82.4% | [4] 83.2% | [5] 92.1% | [6] 96.9%

CC1CCN(C2=NC(=O)/C(=C/c3ccccc3F)S2)CC1
inactive: [1] 38.5% | [2] -5.24% | [3] -2.11% | [4] -40.4% | [5] -74.3% | [6] 15.4%

Cc1noc(/C=C/c2ccccn2)c1[N+](=O)[O-]
active: [1] 54.6% | [2] 47.8% | [3] 48.4% | [4] 37%
inactive: [5] 25.9% | [6] 29.3%

Cc1cccc(Nc2ncnc3ccc(Br)cc23)c1
inactive: [1] 38.9% | [3] 32.8% | [5] 0.23% | [6] 29.7%
active: [2] 32.6% | [4] 25.8%

CCCC(=O)NC(c1ccc(Cl)cc1Cl)c1ccc2cccnc2c1O (stereo not drawn)
inactive: [1] 34.5% | [2] 28.6% | [3] 45.7% | [5] 0.83% | [6] 17.2%
active: [4] 48%

Cc1cc(N2CCOCC2)c2c(N)c(Br)cc(C)c2n1
inactive: [5] -7.31%
active: [1] 71.8% | [2] 59% | [3] 76.3% | [4] 60.3% | [6] 54.8%

COc1ccc2ncn(-c3ccccc3)c2c1
inactive: [3] 46.1% | [4] 23.7% | [5] -12.1% | [6] 38.2%
active: [1] 49.2% | [2] 32.7%

CCn1c(Oc2ccc(F)cc2)nc2c1c(=O)n(C)c(=O)n2C
active: [2] 29.8%
inactive: [1] 33.6% | [3] 39.9% | [4] 23.5% | [5] 2.83% | [6] 30.9%

Nc1ncnc(N2CCc3ccccc32)c1[N+](=O)[O-]
inactive: [5] 9.34%
active: [1] 85.4% | [2] 61.3% | [3] 75.9% | [4] 61.2% | [6] 55.2%

Cc1cc(NC(c2ccc(Cl)cc2)c2ccc3cccnc3c2O)no1 (stereo not drawn)
inactive: [3] 28.2% | [5] -9.15% | [6] 17.6%
active: [1] 54% | [2] 42% | [4] 58.8%

CC1(Cc2ccc(Cl)cc2)C(=O)Nc2ccc(-c3cccnc3)cc21 (stereo not drawn)
active: [1] 73.7% | [2] 49.3% | [3] 59.2% | [4] 52.8% | [6] 53.2%
inactive: [5] 6.39%

CCN(CC)Cc1c(O)ccc2c([N+](=O)[O-])c(C)n(-c3ccc(OC)cc3)c12
active: [1] 69% | [2] 50.9% | [3] 68.7% | [4] 54.7%
inactive: [5] 15.8% | [6] 41.4%

O=C(CCl)NC(Cc1ccccc1)c1ccccc1 (stereo not drawn)
inactive: [2] 14.2% | [3] 24.6% | [4] 6.41% | [5] 32.8%
active: [1] 52.5% | [6] 47.5%

CC(=O)c1ccc(-n2c(C)c(C(C)=O)c3cc(O)ccc32)cc1
inactive: [3] 45.9% | [5] 2.74%
active: [1] 63% | [2] 45.6% | [4] 46.7% | [6] 54.7%

C=Cc1ccc(CC2(C)C(=O)Nc3ccc(-c4cccnc4)cc32)cc1 (stereo not drawn)
inactive: [5] 2.06% | [6] 35%
active: [1] 45.2% | [2] 38% | [3] 53.8% | [4] 31.1%

CNc1ccc2ncc(-c3ccc(OC)c(OC)c3)n2n1
active: [1] 80.1% | [2] 63.1% | [3] 75.4% | [4] 60.1%
inactive: [5] -12.4% | [6] 37.3%

COc1ccc(/C=C2/SC(=S)N(CCCC(=O)Nc3ccccc3C(=O)O)C2=O)cc1
inactive: [1] 22% | [2] 11.6% | [3] -7.34% | [4] 7.32%
active: [5] 66.5% | [6] 72.3%

CCCCN(c1ccccc1)c1ncnc(N)c1[N+](=O)[O-]
active: [1] 72.2% | [2] 57.6% | [3] 64.5% | [4] 48.5%
inactive: [5] 17.4% | [6] 44.7%

CC1(Cc2ccc(F)cc2)C(=O)Nc2ccc(-c3cccnc3)cc21 (stereo not drawn)
inactive: [5] 10.2% | [6] 36.8%
active: [1] 50.6% | [2] 35.4% | [3] 48.7% | [4] 35.3%

Cc1cc(C(=O)COC(=O)c2cccnc2Cl)c(C)n1CC1CCCO1 (stereo not drawn)
active: [6] 56.6%
inactive: [1] 19.6% | [2] 27.6% | [3] -18.2% | [4] -20.1% | [5] 6.65%

Cc1ccccc1C(=O)N1CCN(c2ccc(NC(=O)c3ccc4c(c3)OCCO4)cc2)CC1
inactive: [1] 25.7% | [3] 32.2% | [5] 34.3% | [6] 45.5%
active: [2] 43% | [4] 41.5%

COC(=O)Cc1[nH]n(-c2nc3ccccc3s2)c(=O)c1C(C)=Nc1ccc(OC)cc1
active: [1] 85.2% | [2] 78.4% | [3] 71.8% | [4] 73.8% | [5] 91.5% | [6] 93.9%

O=C(NC1CCCCC1)C(c1cccnc1)N(C(=O)CCl)c1cccc(Cl)c1 (stereo not drawn)
active: [1] 61.6% | [5] 39.6% | [6] 56.3%
inactive: [2] 26.8% | [3] 33.4% | [4] 17.5%

Cc1ccc(S(=O)(=O)c2ccc([N+](=O)[O-])cn2)cc1
inactive: [1] 25.7% | [2] -18.7% | [3] -25.7% | [4] -32.7% | [5] 13% | [6] 23.4%

c1csc(CNc2ncnc3ccc(-c4ccoc4)cc23)c1
active: [1] 62.6% | [2] 41.1% | [4] 37%
inactive: [3] 34.6% | [5] 5.65% | [6] 37.1%

COc1ccc(/C=C2\SC(=S)N(CCCC(=O)N3CCCCC3CCO)C2=O)cc1 (stereo not drawn)
inactive: [1] 20.9% | [2] 17.1% | [3] 4.91% | [4] 13.6%
active: [5] 61% | [6] 65.9%

Cc1ccc2nc(C(F)(F)F)c(C#N)c(N)c2c1
active: [1] 48.2% | [6] 50.1%
inactive: [2] 9.27% | [3] 27.6% | [4] 2.5% | [5] 1.92%

Cc1ccc(-n2c(C)c([N+](=O)[O-])c3ccc(O)c(CN(C)C)c32)cc1
active: [1] 76.7% | [2] 51.9% | [3] 63.4% | [4] 49.5%
inactive: [5] 2.96% | [6] 41.4%
